Results reported in PubChem BioAssay (EPA / NIEHS).
Several values for one entry are separate records, joined by “and”; a condition that tells them apart may be missing. Equal entries are not always repeated. A structure can be active in one record and inactive in another. Activity calls are given as the source filed them. Rule for the calls: active = hit-call score of the fitted dose curve at least 0.9, where 1 is the maximum; inactive = score below 0.9.

Key:
[1] = target: Transcription factor E2F1 (Homo sapiens) (UniProt Q01094); assay: ATG_E2F_CIS: Attagene CIS-FACTORIAL HepG2 Assay for human E2F Transcription Factor 1 (AID 2282935); settings: HepG2 Attagene cis-reporter, E2F reporter RNA transcripts; actives raise or lower the signal
How it was run: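 Measures reporter transcript levels via RT-PCR with capillary electrophoresis detection in HepG2 cells harboring cis-regulated reporter units; 24 h post-dose; bidirectional curve fitting with DMSO as baseline.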

[2] = ATG_E_Box_CIS: Attagene CIS-FACTORIAL HepG2 Assay for human Enhancer Box (E-box) (AID 2282936); settings: HepG2 E-box cis-reporter transcription, actives raise or lower the signal
How it was run: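 First, HepG2 cells receive multiple cis-regulated reporter constructs by transient transfection. Next, chemicals are applied for 24 h. Finally, reporter mRNA is quantified via RT-PCR and capillary electrophoresis, with DMSO as baseline.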

[3] = ATG_M_61_CIS: Attagene CIS-FACTORIAL HepG2 Assay for M61 Transcription Factor (Internal Marker) (AID 2282937); settings: HepG2 Attagene CIS-FACTORIAL M61 internal marker reporter; actives raise or lower the signal
How it was run: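 Using transiently transfected HepG2 liver cells, reporter transcript levels were assessed 24 h post-dosing by RT-PCR and capillary electrophoresis. Changes in either direction were fitted relative to DMSO controls.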

[4] = ATG_EGR_CIS: Attagene CIS-FACTORIAL HepG2 Assay for human Early Growth Response 1 (EGR1) (AID 2282938); settings: HepG2 Attagene CIS-FACTORIAL EGR reporter mRNA; actives raise or lower the signal
How it was run: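 Fluorescent capillary-electrophoresis signal of reporter cDNA fragments serves as read-out. HepG2 cells bear transiently transfected cis-promoter reporter units and are exposed 24 h; gain- or loss-of-signal is fitted against DMSO.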

[5] = ATG_M_19_CIS: Attagene CIS-FACTORIAL HepG2 Assay for M19 Transcription Factor (Internal Marker) (AID 2282939); settings: HepG2 Attagene CIS-FACTORIAL M19 internal marker reporter; actives raise or lower the signal
How it was run: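 Readout: fluorescent reporter-transcript fragments by capillary electrophoresis after RT-PCR. Human HepG2 liver cells carried transfected MRTU constructs reporting endogenous transcription-factor activity; exposure 24 h. Gain or loss of signal fitted relative to DMSO.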

[6] = ATG_ERE_CIS: Attagene CIS-FACTORIAL HepG2 Assay for Estrogen Response Element (ERE) (AID 2282940); settings: HepG2 ERE cis-reporter, Attagene RNA transcript; actives raise or lower the signal
How it was run: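 Readout: reporter mRNA induction by RT-PCR, FAM-labelled primer extension, HpaI digestion and capillary electrophoresis, 24 h after dosing transfected HepG2 cells. Endogenous transcription factors act on cis-element-regulated reporters. Gain or loss fitted against DMSO.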

[7] = ATG_Ets_CIS: Attagene CIS-FACTORIAL HepG2 Assay for human Erythroblast Transformation Specific (ETS) (AID 2282941); settings: HepG2 ETS cis-reporter transcription, actives raise or lower the signal
How it was run: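 After transient cis-reporter transfection, HepG2 cells receive test chemical for 24 h. Reporter mRNA levels, measured by RT-PCR and capillary electrophoresis fluorescence, are analysed bidirectionally relative to the DMSO baseline.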

[8] = target: Hepatocyte nuclear factor 3-beta (Homo sapiens) (UniProt Q9Y261); assay: ATG_FoxA2_CIS: Attagene CIS-FACTORIAL HepG2 Assay for human Forkhead box A2 (FOXA2) (AID 2282942); settings: HepG2 cis-reporter transcription factor activity, 24 h; actives raise or lower the signal
How it was run: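 Fluorescence signal of reporter cDNA fragments, separated by capillary electrophoresis, reflects endogenous transcription factor activity in transfected HepG2 after 24 h. Both increases and decreases fitted against DMSO.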

[9] = ATG_FoxO_CIS: Attagene CIS-FACTORIAL HepG2 Assay for human Forkhead box O (FoxO) (AID 2282943); settings: HepG2 Attagene cis-reporter, FoxO element, mRNA; actives raise or lower the signal
How it was run: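 HepG2 cells transiently transfected with cis-element-driven reporter units report endogenous FoxO activity. After 24 h chemical exposure, reporter mRNA quantified by RT-PCR, fluorescent labeling, HpaI digestion and capillary electrophoresis; bidirectional fit versus DMSO.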

[10] = ATG_GLI_CIS: Attagene CIS-FACTORIAL HepG2 Assay for human Zinc Finger Protein GLI1 (AID 2282945); settings: HepG2, Attagene cis-factorial reporter mRNA, GLI element; actives raise or lower the signal
How it was run: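 Transiently transfected HepG2 cells report endogenous transcription factor activity via cis-element-driven reporter units. After 24 h compound exposure, reporter mRNA was measured by RT-PCR with capillary electrophoresis; bidirectional fitting against DMSO baseline.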

[11] = ATG_ISRE_CIS: Attagene CIS-FACTORIAL HepG2 Assay for human Interferon Regulatory Factor 1 (IRF1) binding to an Interferon-Stimulated Response Element (ISRE) (AID 2282948); settings: HepG2 ISRE cis-reporter (Attagene), mRNA transcription readout; actives raise or lower the signal
How it was run: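 Quantitation relies on labelled RT-PCR fragments separated by capillary electrophoresis. Human HepG2 cells bearing cis-promoter reporter constructs were treated 24 h; DMSO served as baseline for bidirectional fitting.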

[12] = ATG_M_32_CIS: Attagene CIS-FACTORIAL HepG2 Assay for M32 Transcription Factor (Internal Marker) (AID 2282949); settings: HepG2 Attagene cis-factorial M32 reporter, mRNA; actives raise or lower the signal;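 note: background control marker of the multiplexed CIS panel rather than a real target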
How it was run: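 Internal background marker read-out: RT-PCR/capillary electrophoresis fluorescence of reporter transcripts from transiently transfected HepG2 cells after 24 h chemical exposure. Activity fitted bidirectionally relative to DMSO negative control.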

[13] = ATG_M_06_CIS: Attagene CIS-FACTORIAL HepG2 Assay for M06 Transcription Factor (Internal Marker) (AID 2282950); settings: HepG2 Attagene CIS-FACTORIAL M06 internal marker reporter; actives raise or lower the signal
How it was run: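 Terse: HepG2, transient MRTU transfection (FuGene 6), 24 h dosing; total RNA, oligo(dT) RT, PCR, FAM label, HpaI cut, capillary electrophoresis; bidirectional fit vs DMSO baseline; background-control endpoint.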

[14] = target: Hypoxia-inducible factor 1-alpha (Homo sapiens) (UniProt Q16665); assay: ATG_HIF1a_CIS: Attagene CIS-FACTORIAL HepG2 Assay for human Hypoxia Inducible Factor 1 (HIF1A) (AID 2282951); settings: HepG2 Attagene cis-factorial HIF1a reporter transcription; actives raise or lower the signal
How it was run: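 Endogenous-TF cis reporter readout, human HepG2 cells, 24 h incubation; mRNA detected via RT-PCR and capillary electrophoresis fluorescence; DMSO-normalised bidirectional fitting.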

[15] = target: Heat shock factor protein 1 (Homo sapiens) (UniProt Q00613); assay: ATG_HSE_CIS: Attagene CIS-FACTORIAL HepG2 Assay for human Heat Shock Transcription Factor 1 (HSE) (AID 2282953); settings: HepG2 HSE cis-reporter, Attagene RNA transcription; actives raise or lower the signal
How it was run: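 Read-out: fluorescence of reporter-specific RT-PCR fragments separated by capillary electrophoresis. HepG2 carrying transfected cis-element reporter units; 24 h dosing; activity fitted in both directions relative to DMSO baseline.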

[16] = ATG_MRE_CIS: Attagene CIS-FACTORIAL HepG2 Assay for human Metal Responsive Element (MRE) (AID 2282954); settings: HepG2 MRE cis-reporter transcription, Attagene multiplex; actives raise or lower the signal
How it was run: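 Fluorescent reporter fragments separated by capillary electrophoresis give mRNA induction for the MRE unit after 24 h treatment of transfected HepG2 cells. Endogenous transcription-factor activity is read; DMSO serves as negative control and baseline.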

[17] = target: Bile acid receptor (Homo sapiens) (UniProt Q96RI1); assay: ATG_IR1_CIS: Attagene CIS-FACTORIAL HepG2 Assay for human Nuclear Receptor Subfamily 1 Group H Member 4 (NR1H4), IR1 submotif (AID 2282946); settings: IR1 reporter transcription, actives raise or lower the signal
How it was run: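 HepG2 cells transiently transfected with multiple cis-promoter-driven reporter units to measure endogenous transcription factor activity; 24 h exposure. Reporter mRNA read by RT-PCR, FAM labelling, HpaI digestion and capillary electrophoresis. Bidirectional fit versus DMSO.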

Measured: AC50

Sequence of Transcription factor E2F1 (Homo sapiens) (Q01094 whole entry, looked up): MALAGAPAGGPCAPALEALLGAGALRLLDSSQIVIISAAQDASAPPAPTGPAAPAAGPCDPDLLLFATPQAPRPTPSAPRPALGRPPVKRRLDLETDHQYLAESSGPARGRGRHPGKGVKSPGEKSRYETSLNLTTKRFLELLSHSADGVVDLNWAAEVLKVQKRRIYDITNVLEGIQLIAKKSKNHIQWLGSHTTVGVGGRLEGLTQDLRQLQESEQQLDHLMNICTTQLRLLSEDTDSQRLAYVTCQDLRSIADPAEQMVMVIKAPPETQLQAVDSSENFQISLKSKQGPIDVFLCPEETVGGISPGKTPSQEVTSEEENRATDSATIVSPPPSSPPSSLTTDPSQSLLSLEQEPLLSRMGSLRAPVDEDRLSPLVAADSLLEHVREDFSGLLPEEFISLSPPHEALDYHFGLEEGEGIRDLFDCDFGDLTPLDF
Sequence of Bile acid receptor (Homo sapiens) (Q96RI1 whole entry, looked up): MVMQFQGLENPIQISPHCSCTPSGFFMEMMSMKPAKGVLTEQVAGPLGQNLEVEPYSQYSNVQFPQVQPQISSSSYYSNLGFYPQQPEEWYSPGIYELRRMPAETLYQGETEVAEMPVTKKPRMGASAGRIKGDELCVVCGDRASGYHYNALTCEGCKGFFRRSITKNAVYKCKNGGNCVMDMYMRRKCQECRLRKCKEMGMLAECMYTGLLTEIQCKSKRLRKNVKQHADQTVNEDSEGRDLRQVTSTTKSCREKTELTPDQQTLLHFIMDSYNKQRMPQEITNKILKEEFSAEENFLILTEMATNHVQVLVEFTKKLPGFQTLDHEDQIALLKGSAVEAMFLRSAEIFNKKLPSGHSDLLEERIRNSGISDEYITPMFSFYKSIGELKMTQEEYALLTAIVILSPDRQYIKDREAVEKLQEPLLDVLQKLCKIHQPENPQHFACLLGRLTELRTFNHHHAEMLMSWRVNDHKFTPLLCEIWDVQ
Sequence of Hypoxia-inducible factor 1-alpha (Homo sapiens) (Q16665 whole entry, looked up): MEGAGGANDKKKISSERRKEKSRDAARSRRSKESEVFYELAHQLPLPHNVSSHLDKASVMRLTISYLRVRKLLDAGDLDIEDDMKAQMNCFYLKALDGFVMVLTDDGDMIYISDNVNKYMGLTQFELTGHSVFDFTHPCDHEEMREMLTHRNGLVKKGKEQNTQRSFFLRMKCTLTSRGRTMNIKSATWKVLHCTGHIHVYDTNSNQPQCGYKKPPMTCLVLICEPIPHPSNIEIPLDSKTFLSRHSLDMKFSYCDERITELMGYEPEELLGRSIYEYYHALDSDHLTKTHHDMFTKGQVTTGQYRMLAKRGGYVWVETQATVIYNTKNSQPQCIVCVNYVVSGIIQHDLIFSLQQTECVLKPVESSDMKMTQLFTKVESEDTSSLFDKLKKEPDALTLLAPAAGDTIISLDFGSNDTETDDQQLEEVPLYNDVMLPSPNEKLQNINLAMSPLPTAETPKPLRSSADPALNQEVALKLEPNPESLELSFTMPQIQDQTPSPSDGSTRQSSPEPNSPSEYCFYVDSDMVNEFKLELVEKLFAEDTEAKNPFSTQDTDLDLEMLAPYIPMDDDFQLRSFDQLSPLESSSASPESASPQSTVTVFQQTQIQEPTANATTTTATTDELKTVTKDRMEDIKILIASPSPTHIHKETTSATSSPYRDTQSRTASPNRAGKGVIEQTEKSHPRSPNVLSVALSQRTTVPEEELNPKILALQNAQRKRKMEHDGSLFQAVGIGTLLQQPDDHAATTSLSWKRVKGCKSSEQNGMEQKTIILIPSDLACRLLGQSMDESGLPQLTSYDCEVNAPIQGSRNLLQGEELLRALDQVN
Sequence of Hepatocyte nuclear factor 3-beta (Homo sapiens) (Q9Y261 whole entry, looked up, the tested form may be a part): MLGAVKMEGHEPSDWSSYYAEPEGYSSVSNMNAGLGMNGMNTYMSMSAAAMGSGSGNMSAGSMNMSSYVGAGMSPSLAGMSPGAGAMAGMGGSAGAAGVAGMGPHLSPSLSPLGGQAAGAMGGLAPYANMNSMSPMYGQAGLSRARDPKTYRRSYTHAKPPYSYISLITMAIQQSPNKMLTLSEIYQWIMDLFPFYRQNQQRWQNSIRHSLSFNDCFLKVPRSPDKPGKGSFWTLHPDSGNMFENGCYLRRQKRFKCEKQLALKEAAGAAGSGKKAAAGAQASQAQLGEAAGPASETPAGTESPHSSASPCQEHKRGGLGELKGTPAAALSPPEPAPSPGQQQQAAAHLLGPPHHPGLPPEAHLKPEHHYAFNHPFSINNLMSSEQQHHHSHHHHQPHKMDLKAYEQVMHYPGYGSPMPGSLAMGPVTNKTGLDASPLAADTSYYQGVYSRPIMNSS
Sequence of Heat shock factor protein 1 (Homo sapiens) (Q00613 whole entry, looked up, the tested form may be a part): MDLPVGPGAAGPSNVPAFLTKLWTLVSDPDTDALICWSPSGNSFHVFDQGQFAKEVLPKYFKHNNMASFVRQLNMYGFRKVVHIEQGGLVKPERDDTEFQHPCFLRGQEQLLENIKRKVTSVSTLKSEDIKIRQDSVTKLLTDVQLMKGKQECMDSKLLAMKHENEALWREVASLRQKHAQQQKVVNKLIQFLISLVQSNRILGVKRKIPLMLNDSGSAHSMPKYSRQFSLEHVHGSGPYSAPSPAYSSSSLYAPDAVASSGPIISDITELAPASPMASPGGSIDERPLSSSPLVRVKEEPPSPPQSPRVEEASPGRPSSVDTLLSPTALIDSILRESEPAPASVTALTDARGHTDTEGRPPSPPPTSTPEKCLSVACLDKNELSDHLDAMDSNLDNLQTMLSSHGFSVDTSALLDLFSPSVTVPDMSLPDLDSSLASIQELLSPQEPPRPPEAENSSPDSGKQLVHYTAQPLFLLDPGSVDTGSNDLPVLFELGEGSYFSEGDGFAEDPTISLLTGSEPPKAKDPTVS

O=C(O)Cc1cc(I)c(Oc2cc(I)c(O)c(I)c2)c(I)c1
inactive: [1] | [2] | [3] | [5] | [6] | [7] | [8] | [9] | [10] | [11] | [12] | [13] | [14]
active: [2] 113 µM | [4] 22.5 µM and 36.5 µM | [7] 38.1 µM | [8] 83.7 µM | [9] 46.7 µM | [10] 67 µM | [12] 108 µM | [15] 40.5 µM and 44.9 µM | [16] 32.7 µM and 54.7 µM

CCC(=C(c1ccc(O)cc1)c1ccc(OCCN(C)C)cc1)c1ccccc1
active: [1] 10.8 µM | [2] 9.17 µM and 7.1 µM and 3.43 µM | [3] 11.7 µM | [4] 9.87 µM and 10.8 µM | [5] 10.7 µM | [10] 11.2 µM | [17] 1.45 µM | [11] 9.63 µM | [13] 11.7 µM | [14] 4.12 µM | [15] 12.1 µM and 12.3 µM | [16] 7.1 µM and 9.34 µM
inactive: [1] | [2] | [3] | [4] | [5] | [6] | [7] | [8] | [9] | [10] | [17] | [11] | [12] | [13] | [14] | [15] | [16]
